From PubChem BioAssay (NCI)
Several values for one entry are separate records, joined by “and”; a condition that tells them apart may be missing. Equal entries are not always repeated. This is part of a sample that, as a whole, favours compounds with a hit. Of some 79,000 tested, about 15% had one in any assay. Cut-off read from the data, not from the text of the source: active = growth inhibition above about 70%; inactive = the rest.

Assays:
[1] = NCI Yeast Anticancer Drug Screen. Data for the rad50 strain (AID 155);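 note: 0% = growth of vehicle-only cultures of the same strain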; settings: S. cerevisiae rad50 strain growth inhibition, stronger effect = higher value; at 50.0 µM unless noted
How it was run: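 DNA repair mutant yeast, compound exposure, growth read-out; inhibition is taken relative to vehicle.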

[2] = NCI Yeast Anticancer Drug Screen. Data for the mec2-1 strain (AID 157); settings: S. cerevisiae mec2-1 strain, stronger effect = higher value; at 50.0 µM unless noted
How it was run: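 Vehicle-treated cultures served as reference for growth inhibition of compound-exposed mec2-1 yeast.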

[3] = NCI Yeast Anticancer Drug Screen. Data for the sgs1 mgt1 strain (AID 161);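 note: 0% = growth of cultures given vehicle only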; settings: S. cerevisiae sgs1 mgt1 strain, stronger effect = higher value; at 50.0 µM unless noted
How it was run: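 Read-out: growth inhibition vs vehicle controls. Cells: mutant yeast strain deficient in DNA damage repair.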

[4] = NCI Yeast Anticancer Drug Screen. Data for the cln2 rad14 strain (AID 165);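 note: 0% = growth equal to vehicle treated cultures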; settings: S. cerevisiae cln2 rad14 strain, stronger effect = higher value; at 50.0 µM unless noted
How it was run: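 Each compound was tested on cln2 rad14 yeast. Inhibition of growth was calculated against vehicle-exposed controls.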

[5] = NCI Yeast Anticancer Drug Screen. Data for the bub3 strain (AID 167); settings: S. cerevisiae bub3 mutant strain, stronger effect = higher value; at 50.0 µM unless noted
How it was run: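 In this screen, a yeast mutant lacking normal mitotic checkpoint function is challenged with compound. Relative growth versus vehicle gives the inhibition value.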

[6] = NCI Yeast Anticancer Drug Screen. Data for the mlh1 rad18 strain (AID 175); settings: S. cerevisiae mlh1 rad18 strain growth inhibition, stronger effect = higher value; at 50.0 µM unless noted
How it was run: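 Vehicle-treated cultures served as the reference for growth inhibition in a yeast strain carrying DNA damage repair alterations exposed to each compound.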

Measured: growth inhibition

CCOC(=O)/C(C#N)=C/c1ccccc1Cl
inactive: [1] 12.1% | [2] -6.3% | [3] -30.6% | [4] 16.1% | [5] -20.1% | [6] 6.35%

O/N=C1\c2ccccc2-c2cccc(Br)c21
inactive: [1] 0.25% | [2] 2.9% | [3] 4.55% | [4] -40.6% | [5] -9.6% | [6] 5.45%

CC(=O)c1ccccc1OB(F)F
inactive: [1] 10.2% | [2] -11.2% | [3] 8.8% | [4] -4.45% | [5] 1.05% | [6] -11.9%

CN(C)C1=CC(=S)NC(c2ccccc2)C1 (stereo not given)
inactive: [1] -2.35% | [2] -16.1% | [3] -3.7% | [4] -11.8% | [5] -15% | [6] -0.55%

CC(=O)NCC(=O)c1ccc([N+](=O)[O-])cc1
inactive: [1] 16.6% and -14.7% | [2] -16.3% and -24.1% | [3] 13% and -0.95% | [4] -0.2% and 6.65% | [5] -6.95% and -17.6% | [6] 29.8% and -1.7%

CCC1CC2CC(c3cc4c(cc3OC)N(C)C3C(O)(C(=O)OC)C(OC(C)=O)C5(CC)C=CCN6CCC43C65)c3[nH]c4ccccc4c3CCN(C1)C2 (stereo not given)
inactive: [1] 17.9% | [2] 14.3% | [3] 28.9% | [4] 2% | [5] 8.65% | [6] 43.4%

O=C(O)C(c1ccccc1)N1C(=O)C(Cl)=C(Cl)C1=O (stereo not given)
inactive: [1] -0.1% | [2] -6.35% | [3] 1.4% | [4] -10.8% | [5] 1.15% | [6] 10.8%

NCCNCCNCCN
inactive: [1] -12.4% and -8.1% | [2] -7.65% and -20.7% | [3] 3.1% | [4] -28.9% | [5] -5.35% | [6] -19.4% and 29.1%

OCC1OC(O)C(O)C(O)C1O (stereo not given)
inactive: [1] 5.05% and 8.6% | [2] 1.75% and 15.1% | [3] -0.95% and -5.85% | [4] -19.4% and 16.8% | [5] -4.1% and 2.1% | [6] 3.1% and 14.4%

Cc1ccc(OCCC(=O)N(C)C)cc1
inactive: [1] 5.05% | [2] 2.9% | [3] -8.25% | [4] -10% | [5] 4.2% | [6] 10.9%

CCCCCCCCCC(=O)N=C(C(N)=O)C(N)=O
inactive: [1] -13.2% | [2] 18.3% | [3] 38.5% | [4] 3.75% | [5] 1.7% | [6] 21.8%

CC(=O)Nc1ccc(S(=O)(=O)NC(C)=O)cc1
inactive: [1] -5.8% | [2] -8.75% | [3] -2.7% | [4] -20.4% | [5] 6.7% | [6] 12.6%

N#C/C(=C\c1ccccc1)c1cccc(F)c1
inactive: [1] 28.9% | [2] 24.6% | [3] 18.2% | [4] -4.05% | [5] 15.7% | [6] 11.4%

COC(=O)C(Cc1ccc(N(C)C)cc1)(NC(=O)c1ccccc1)P(=O)(OC)OC (stereo not given)
inactive: [1] -17.8% | [2] 10.8% | [3] -28.2% | [4] 1.9% | [5] 4.4% | [6] -5.4%

Cc1nc2[nH]c(=O)[nH]c(=O)c2s1
inactive: [1] -5.65% | [2] 4.15% | [3] -1.25% | [4] -6.6% | [5] -10.8% | [6] -2.35%

CCCCCCCCCCC1CC(=O)OC1=O (stereo not given)
inactive: [1] 17.2% | [2] 14.7% | [3] 29.6% | [4] 9.45% | [5] 9.25% | [6] 8.3%

CC(=O)c1ccc(N=CC2CCCCC2=O)cc1 (stereo not given)
inactive: [1] -8.35% | [2] 2.7% | [3] 17.1% | [4] -30.1% | [5] -2.9% | [6] -13.9%

CCCCCC1CC(C(C)=O)CN1c1ccc(F)cc1 (stereo not given)
inactive: [1] -0.95% | [2] 8.4% | [3] 11.8% | [4] 8.7% | [5] -1% | [6] -2%

CCOC(=O)Cc1ccc(N(CCO)CCO)cc1
inactive: [1] 5.15% | [2] 7.4% | [3] 22.8% | [4] -0.2% | [5] 12.9% | [6] 5.55%

Cc1cccc(NC(=O)C(=O)C(C(=O)c2ccc3ccccc3c2)C2OC(=O)c3ccccc32)c1C (stereo not given)
inactive: [1] -3.95% | [2] 4.75% | [3] 13.5% | [4] -59.5% | [5] 5.75% | [6] -6.75%

O=S1(=O)C(c2cccc(F)c2)=C(O)c2cc3ccccc3nc21
inactive: [1] 15.8% | [2] 5.45% | [3] 11.6% | [4] -20.6% | [5] -23.8% | [6] 9.45%

O=C(CC(=O)c1cc(Cl)ccc1O)c1ccc2ccccc2n1
inactive: [1] -0.35% | [2] 13.2% | [3] 18.8% | [4] -21.8% | [5] -2.85% | [6] 22.4%

O=C(O)CC(O)(CC(=O)O)C(=O)O
inactive: [1] 25% | [2] 17.9% | [3] -19.6% | [4] 3.65% | [5] -0.25% | [6] 9.25%

CC1=C(c2ccccc2)C(c2ccccc2)=C(C)C1=NNc1ccc([N+](=O)[O-])cc1[N+](=O)[O-]
inactive: [1] 10.6% | [2] 11.8% | [3] 0.8% | [4] 16.4% | [5] -3.25% | [6] 1.4%

COc1ccc2[nH]c3c(C)c4c(c(C)c3c2c1)CN(C)C=C4
inactive: [1] 45.6% | [2] 48.2% | [3] 62.7% | [4] 21.2% | [5] 65.8% | [6] 8.95%

O=C1OC(=O)c2c1nc1ccccc1c2-c1ccccc1
inactive: [1] -31.5% | [2] -3.9% | [3] 9.35% | [4] 26% | [5] -6.15% | [6] 23.6%

COc1ccc2c(c1)[n+](=O)c(C(=O)C/C(=N\NC(=O)C[N+](C)(C)C)C(=O)Nc1cc(Cl)ccc1Cl)c(C)n2O
inactive: [1] -27.9% | [2] -12.7% | [3] -43.6% | [4] 9.3% | [5] -23.1% | [6] -23.4%

Nc1ccc(S(=O)(=O)Nc2cc(C(F)(F)F)cc(C(F)(F)F)c2)cc1
inactive: [1] 12.9% | [2] 16.6% | [3] 28.6% | [4] 41.6% | [5] 10.7% | [6] 32%

Cc1ncc([N+](=O)[O-])n1CC(O)Cn1cnc([N+](=O)[O-])n1 (stereo not given)
inactive: [1] -19% | [2] -6.5% | [3] -1.75% | [4] -4.2% | [5] -4.35% | [6] -31.4%

COc1ccc2occ(CCC(=O)O)c2c1
inactive: [1] 6.4% | [2] -0.75% | [3] -2.25% | [4] -25.9% | [5] -1.1% | [6] 6.9%

CC(C)(O)C#CC(C)(C)O
inactive: [1] 1.1% | [2] -7.7% | [3] -10.7% | [4] 0.25% | [5] 5.65% | [6] -11.7%

Cc1nc(Nc2cccc(Cl)c2)c2cnn(-c3ccc(Cl)cc3)c2n1
inactive: [1] -2.5% | [2] -0.25% | [3] 1.1% | [4] -41.4% | [5] -0.45% | [6] -4.35%

O=C(CC1C(=O)Nc2ccccc2S1=O)Nc1cc(Cl)ccc1Cl (stereo not given)
inactive: [1] -14.9% | [2] -24.2% | [3] 3.1% | [4] 8.15% | [5] -4.6% | [6] -6.1%

c1ccc(NN(Cc2cnccn2)c2ccccc2)cc1
inactive: [1] 9.75% | [2] -2.65% | [3] -24.9% | [4] -29.9% | [5] -56.5% | [6] -12%

N#CCCCCCOCCOCCOCCOCCOCCCCCC#N
inactive: [1] 12.8% | [2] 12.9% | [3] -10.2% | [4] 12.7% | [5] -1.75% | [6] 18.6%

CCOC(=O)c1cc2ccccc2cc1N=N
inactive: [1] 8.3% | [2] 16.7% | [3] 15% | [4] -2.7% | [5] 23.2% | [6] 28.8%

CCC1=CCN(c2ccccn2)OC1c1ccc(OC)cc1 (stereo not given)
inactive: [1] 32.6% | [2] 13.7% | [3] 49.2% | [4] 22.3% | [5] 40.2% | [6] 24.1%

CN(C(=O)CCC1OCCO1)c1cc(N)ccc1OCc1ccccc1
inactive: [1] 15.3% | [2] -0.7% | [3] -7.2% | [4] 4.8% | [5] 19.9% | [6] -18.6%

c1ccc2c(c1)C(=NCCCN1CCCCCCC1)c1cccn1-2
inactive: [1] 23.5% | [2] 9.95% | [3] 29.1% | [4] -2.7% | [5] 23.1% | [6] 25.4%

C=C1CC[C@@H](C)[C@](C)(CCc2ccoc2)C/C=C\C=C/1C(=O)O
inactive: [1] 23.7% | [2] 30.8% | [3] 18.6% | [4] 48.1% | [5] 25.6% | [6] 61.6%
